PMC11062922 (Nature Chemical Biology, 2023)
Where two headings read alike, the source gives them in different places.

Experiments:
Set-up in all cases: species or system human, MV4-11 + K-562 + COLO205 + SK-N-BE2 + OVCAR-8
[1] = tested on: CDC42; details: read-out: apparent Kd, n = 1
[2] = tested on: ERN2; details: read-out: apparent Kd, n = 1
[3] = tested on: ICK; details: read-out: apparent Kd, n = 1
[4] = tested on: MAPK8; details: read-out: apparent Kd, n = 1
[5] = tested on: PRKAA1; details: read-out: apparent Kd, n = 1
[6] = tested on: MAP4K1; details: read-out: apparent Kd; compound concentrations:100 nM and 1000 nM (sheet 'Samples'); n = 1
[7] = tested on: STK4; details: read-out: apparent Kd, n = 1
[8] = tested on: PRKAA2; details: read-out: apparent Kd, n = 1
[9] = tested on: ERN1; details: read-out: apparent Kd, compound concentrations: 100 nM and 1000 nM (sheet 'Samples'), n = 1
[10] = tested on: MAP3K11; details: read-out: apparent Kd, n = 1
[11] = tested on: NNT; details: read-out: apparent Kd, n = 1
[12] = tested on: MTOR; details: read-out: apparent Kd; compound concentrations:100 nM and 1000 nM (sheet 'Samples'); n = 1
[13] = tested on: PIK3C2A; details: read-out: apparent Kd; compound concentrations:100 nM and 1000 nM (sheet 'Samples'); n = 1
[14] = tested on: TEC; details: read-out: apparent Kd; compound concentrations:100 nM and 1000 nM (sheet 'Samples'); n = 1
[15] = tested on: SLK; details: read-out: apparent Kd; compound concentrations:100 nM and 1000 nM (sheet 'Samples'); n = 1
[16] = tested on: STK26; details: read-out: apparent Kd, n = 1
[17] = tested on: PRKAG2; details: read-out: apparent Kd, n = 1
[18] = tested on: MARK4; details: read-out: apparent Kd; compound concentrations:100 nM and 1000 nM (sheet 'Samples'); n = 1
[19] = compound concentrations:100 nM and 1000 nM (sheet 'Samples')

## Cc1ccc(O)cc1Nc1ccnc2ccc(C(C)(C)C)cc12 [GW856805X]
[1]; compound concentrations: 100 nM and 1000 nM (sheet 'Samples'), CATDS: 2.73171121323963E-2
  potency estimated from few doses: 1430 nM

## CC(C)c1nc(-c2ccc(F)c(NS(=O)(=O)c3c(F)cccc3F)c2)c(-c2ccnc(Nc3ccc(N4CCOCC4)nc3)n2)s1 [GSK1804250A]
[2]; [19]
  potency estimated from few doses: 1120 nM

## N#Cc1cccc(Nc2nccc(-c3cnn4ncccc34)n2)c1 [GW778894X]
[3]; [19]
  potency estimated from few doses: 1.67 nM
[4]; [19]
  potency estimated from few doses: 1330 nM

## CN(C)Cc1ccc(-c2ccc3c(Nc4ccc(Oc5ccccn5)cc4)ccnc3c2)o1 [GW567148X]
[5]; compound concentrations: 100 nM and 1000 nM (sheet 'Samples'), CATDS: 1.81087827293436E-2
  potency estimated from few doses: 1380 nM

## Cn1cc(-c2cnc(N)c3c(-c4ccc5c(c4)CCN5C(=O)Cc4ccccc4)csc23)cn1 [GSK2593074A]
[6]
  potency estimated from few doses: 1630 nM
[7]; [19]
  potency estimated from few doses: 1130 nM

## COc1cc2ncn(-c3cc(OCCCc4ccccc4)c(C(N)=O)s3)c2cc1OC [GSK205189A]
[5]; [19]
  potency estimated from few doses: 1020 nM

## Cl.Cn1c(=O)c(Cc2ccc(F)cc2F)cc2cnc(NC3CCOCC3)nc21 [RO3308757-001]
[5]; [19]
  potency estimated from few doses: 706 nM
[8]; [19]
  potency estimated from few doses: 1190 nM

## CC(C)c1nc(-c2cccc(NS(=O)(=O)c3c(F)cccc3F)c2F)c(-c2ccnc(Nc3ccc(N4CCOCC4)nc3)n2)s1 [GSK2008607A]
[9]; CATDS: 1.9066828422081999E-2
  potency estimated from few doses: 1650 nM
[2]; compound concentrations: 100 nM and 1000 nM (sheet 'Samples'), CATDS: 2.27822446193667E-2
  potency estimated from few doses: 926 nM
[10]; compound concentrations: 100 nM and 1000 nM (sheet 'Samples'), CATDS: 3.6955578451965801E-2
  potency estimated from few doses: 316 nM
[8]; compound concentrations: 100 nM and 1000 nM (sheet 'Samples'), CATDS: 2.0597012246937899E-2
  potency estimated from few doses: 1250 nM

## O=S(=O)(c1ccc(-c2ccnc3[nH]ccc23)cc1)N1CCCC1 [GSK846226A]
[11]; [19]
  potency estimated from few doses: 2150 nM

## CNc1nccc(-c2c(-c3ccc(F)cc3)ncn2C2CCN(C)CC2)n1 [SB-222903]
[12]
  potency estimated from few doses: 295 nM

## Nc1nc(N)c2nc(-c3ccccc3)[nH]c2n1 [SKF-12778]
[12]
  potency estimated from few doses: 400 nM
[13]
  potency estimated from few doses: 2130 nM
[14]
  potency estimated from few doses: 1160 nM

## CC(=O)N1CCN(c2ccc(Nc3nccc(-c4sc(C(C)C)nc4-c4cccc(NS(=O)(=O)c5cccc(Cl)c5)c4)n3)cn2)CC1 [GSK1660437A]
[9]; CATDS: 3.4539361157079097E-2
  potency estimated from few doses: 2420 nM

## CN1CCN(Cc2ccc(-c3ccc4c(Nc5ccc(Oc6ccccn6)cc5)ccnc4c3)o2)CC1 [GW567140X]
[1]; compound concentrations: 100 nM and 1000 nM (sheet 'Samples'), CATDS: 3.5970497134968603E-2
  potency estimated from few doses: 1290 nM

## Nc1ncc(-c2cn[nH]c2)c2scc(-c3ccc4c(c3)CCN4C(=O)Cc3ccccc3)c12 [GSK2593067A]
[7]; compound concentrations: 100 nM and 1000 nM (sheet 'Samples'), CATDS: 7.8104026917421798E-2
  potency estimated from few doses: 768 nM

## COc1cc2ncn(-c3cc(OCc4sccc4Cl)c(C(N)=O)s3)c2cc1OC [GSK448459A]
[15]
  potency estimated from few doses: 434 nM

## COc1cc(F)c(F)c(F)c1C(=O)c1cnc(NC2CCN(S(C)(=O)=O)CC2)nc1N [RO4600703-000]
[3]; [19]
  potency estimated from few doses: 246 nM
[15]
  potency estimated from few doses: 471 nM

## NC(=O)c1cccnc1COc1cc(-c2ccc(N3CCOCC3)nc2)cc2ncccc12 [BI01125081]
[10]; [19]
  potency estimated from few doses: 1890 nM

## COc1ccc(C2=C(c3cn(C)c4ccccc34)C(=O)NC2=O)cc1OC [RO3206363-000]
[16]; compound concentrations: 100 nM and 1000 nM (sheet 'Samples'), CATDS: 3.3943818014748203E-2
  potency estimated from few doses: 1450 nM
[7]; compound concentrations: 100 nM and 1000 nM (sheet 'Samples'), CATDS: 7.8788816860825395E-2
  potency estimated from few doses: 166 nM

## Clc1ccc(-c2nn3ncccc3c2-c2ccnc(Nc3ccccc3)n2)cc1 [GW829055X]
[11]; compound concentrations: 100 nM and 1000 nM (sheet 'Samples'), CATDS: 0.15486403103885801
  potency estimated from few doses: 130 nM
[17]; compound concentrations: 100 nM and 1000 nM (sheet 'Samples'), CATDS: 5.2406473036639797E-2
  potency estimated from few doses: 681 nM

## Nc1c(C(=O)c2ccccc2)cnn1-c1ccc(F)cc1 [RO1151246-000]
[10]; [19]
  potency estimated from few doses: 1920 nM
[18]
  potency estimated from few doses: 1290 nM
[13]
  potency estimated from few doses: 1660 nM
[8]; [19]
  potency estimated from few doses: 1780 nM
[16]; [19]
  potency estimated from few doses: 1890 nM

## Fc1cccc(COc2ccc(Nc3ncncc3C#Cc3ccccc3)cc2Cl)c1 [GW651576X]
[1]; compound concentrations: 100 nM and 1000 nM (sheet 'Samples'), CATDS: 5.6163427913581303E-2
  potency estimated from few doses: 1410 nM
[11]; compound concentrations: 100 nM and 1000 nM (sheet 'Samples'), CATDS: 5.0215020986353498E-2
  potency estimated from few doses: 1770 nM
[17]; compound concentrations: 100 nM and 1000 nM (sheet 'Samples'), CATDS: 5.1701945188740897E-2
  potency estimated from few doses: 1670 nM
[16]; compound concentrations: 100 nM and 1000 nM (sheet 'Samples'), CATDS: 5.7539827795964102E-2
  potency estimated from few doses: 1350 nM

## Cc1ccc(NC(=O)c2ccc(Cl)cc2)cc1-c1ccc(C(=O)Nc2ccncc2)cc1 [GSK1398467A]
[11]; compound concentrations: 100 nM and 1000 nM (sheet 'Samples'), CATDS: 0.228122835279086
  potency estimated from few doses: 956 nM

## COc1ccc(COc2ccc(Cc3cnc(N)nc3N)cc2OC)cc1 [GW632580X]
[11]; [19]
  potency estimated from few doses: 1910 nM

## COc1cc(N2CCN(C(C)C)CC2)ccc1Nc1nc(Nc2cccc(F)c2C(=O)O)c2cc[nH]c2n1 [GSK1819799A]
[4]; compound concentrations: 100 nM and 1000 nM (sheet 'Samples'), CATDS: 0.22198197498325201
  potency estimated from few doses: 84.9 nM

## COc1cc2ncn(-c3cc(O[C@H](C)c4ccccc4Cl)c(C(N)=O)s3)c2cc1OC [GSK237701A]
[17]; [19]
  potency estimated from few doses: 1520 nM
[15]
  potency estimated from few doses: 782 nM

## Cn1cc(C2=C(c3ccccc3[N+](=O)[O-])C(=O)NC2=O)c2ccccc21 [RO0317753-000]
[3]; compound concentrations: 100 nM and 1000 nM (sheet 'Samples'), CATDS: 0.27950775870472
  potency estimated from few doses: 32.3 nM

## Cn1cc(C2=C(c3cn(CCCCCO)c4ccccc34)C(=O)NC2=O)c2ccccc21 [RO0318053-000]
[8]; compound concentrations: 100 nM and 1000 nM (sheet 'Samples'), CATDS: 8.4372577909481605E-2
  potency estimated from few doses: 1450 nM

## CN(C(=O)c1ccc(-c2cc(-c3c[nH]nc3-c3ccccn3)ccn2)cc1)C1CCOCC1 [GW810083X]
[1]; [19]
  potency estimated from few doses: 1840 nM
